Each structure is given as a SMILES string. About 83,000 compounds went through this panel and 20% of them were active in at least one assay; those are over-represented in the sample as a whole.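 Interpretation: 100, growth as untreated; towards 0, rising growth inhibition; 0, no net growth; 0 to -100, cell death. Compounds scoring below 10 were considered active.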 Calls of active or inactive are those of the source.

The assay concerns PC-3 prostate. The assay can be described thus: NCI-60 one-dose screen, 48 h (100 = growth as untreated, 0 = no growth, -100 = all killed). As to conditions: 10 µM unless noted. How it is done:
Growth inhibition of the PC-3 human tumor cell line is measured as a screen for anti-cancer activity. Cells are grown in 96 well plates and exposed to the test compound for 48 hours. Compounds are tested at a single concentration, which is 10^-5 M for most compounds. The reported endpoint is percent growth (GI% or GIPRCNT), where numbers from 0 - 100% represent growth inhibition, and numbers from -100% - 0 represent cell death. For example, a value of 40 represents 60% growth inhibition. A value of 0 means no net growth occurred over the course of the experiment. A value of -40 indicates 40% of cells at the beginning of the experiment died by the end of the experiment. A value of -100 means all cells are dead at the end of the experiment.
NCI-60 Human Tumor Cell Lines Screen was performed using the standard one-dose NCI protocol, which is described in more detail at https://dtp.cancer.gov/discovery_development/nci-60/default.htm.
Compounds with GIPRCNT values below 10 were considered active. Activity score was based on GIPRCNT using the following formula: […]
Score is 0 for GIPRCNT values of 100 or above, 50 for GIPRCNT values of 0, and 100 for GIPRCNT values of -100.
With `COc1ccc(-n2c(/C=C/c3ccc(O)c(OC)c3)cc(/C=C/c3ccc(O)c(OC)c3)nc2=O)cc1`, the growth is 53.7% (inactive). For `Cn1cc(-c2nc(-c3c[nH]c4ncccc34)cs2)c2ccccc21`, the growth was 80.6% (inactive). For the compound `COc1cc2nc(Cl)nc(Nc3cccc(C(=O)/C=C/c4ccc(Br)cc4)c3)c2cc1OC`, the growth was 65.5% (inactive).

With `CN(C)c1ccc(N=C2C=CC(=O)C=C2)cc1`, the growth was 64.4% (inactive). For `OCC1OC(n2cnc3c(Cl)ncnc32)CC1O` (stereo not given), the growth is 88.9% (inactive). In the case of `COC(=O)[C@]12CC[C@@H](C)[C@H](C)[C@@H]1C1=CC[C@@H]3[C@@]4(C)C[C@@H](O)[C@H](O)[C@@](C)(CO)C4=CC[C@@]3(C)[C@]1(C)CC2`, the growth was -85.1% (active). The value for `O=S(=O)(NCCNc1cc(-c2cn(-c3ccccc3)nc2-c2cccc(O)c2)ccn1)c1ccc(C(F)(F)F)cc1` was 22.6% (inactive); that for `CCC(c1ccc(OC)cc1)C(CC)c1ccc(O)c(CN2CCCCC2)c1` (stereo not given) was 54.3% (inactive); that for `CCNCCCn1c2c(c3ccc([N+](=O)[O-])cc3c1=O)C(=O)c1cc(OC)cnc1-2` was 1.89% (active). The value for `Cc1cccc(C)c1NC(=O)CSC(=S)N1CCCCC1` was 97.6% (inactive); that for `Cc1cc(N2CCCC2)nc(N(CCNc2ccnc3cc(Cl)ccc23)Cc2ccco2)n1` was 0.723% (active).

Consider `CC(C)=CCC[C@](C)(O)[C@H]1CC[C@]2(C)[C@@H]1CC[C@@H]1[C@@]3(C)C/C(=C/c4cccc([N+](=O)[O-])c4)C(=O)C(C)(C)[C@@H]3CC[C@]12C`, for which the growth was 58.2% (inactive). In the case of `CC1(C)C(=O)/C(=C\c2ccco2)C[C@]2(C)[C@H]3CC[C@@H]4[C@@H](C(=O)/C=C/c5ccco5)CC[C@@]4(C)[C@]3(C)CC[C@@H]12` it was 80.4% (inactive); in that of `C=C(C)[C@@H]1CC[C@]2(C(=O)NNC(=O)c3cccnc3)CC[C@]3(C)[C@H](CC[C@@H]4[C@@]5(C)CCCNC(C)(C)[C@@H]5CC[C@]43C)[C@@H]12`, 50.3% (inactive). Regarding `O=S(=O)(NCCNc1cc(-c2cn(-c3ccccc3)nc2-c2cccc(O)c2)ccn1)c1ccc(Cl)cc1`, the growth was 14.9% (inactive).

Take `CCCCC[C@H]1C/C=C2/C(=O)C=C[C@@H]2C/C=C\CCCC(=O)O[C@@H](CCCCC)C/C=C2/C(=O)C=C[C@@H]2C/C=C\CCCC(=O)O1`: the growth was -71% (active). The value for `CC(=O)Nc1cc(F)cc(C(F)(F)F)c1Cl` was 95.7% (inactive); that for `Cc1ccncc1C(=O)O` was 90.1% (inactive). On to `Cc1cc(N2CCOCC2)nc(N(CCCNc2ccnc3cc(Cl)ccc23)Cc2ccco2)n1`, for which the growth is 34.7% (inactive).

`Nc1nc(N)c2nc3c(nc2n1)CCCCCCCCCC3`: the growth was 39.2% (inactive).

Take `O=C(NC1=CC(=O)c2ccccc2C1=O)c1ccccc1`: the growth was 16.6% (inactive). In the case of `C#Cc1cc2c(N)c(C(=O)c3cc(OC)c(OC)c(OC)c3)[nH]c2cc1OC` it was 16.3% (inactive); in that of `NC(=O)[C@@H]1CC2CCC1C2` (stereo not given in full), 91% (inactive).

Consider `CC1(C)[C@@H](O)CC[C@]2(C)[C@H]3CC[C@@H]4[C@H]5[C@H](C(=O)/C=C/c6ccc(C(F)(F)F)cc6)CC[C@]5(CO)CC[C@@]4(C)[C@]3(C)CC[C@@H]12`, for which the growth was 43.9% (inactive).

In the case of `COc1cccc(-c2nn(-c3ccccc3)cc2-c2ccnc(NCCCNS(=O)(=O)c3ccc(C(F)(F)F)cc3)c2)c1`, the growth is 12.9% (inactive). In the case of `CC(c1ccccc1)N1C(=O)C(C2SC(=S)N(C(C)c3ccccc3)C2=O)SC1=S` (stereo not given) it was 84.7% (inactive); in that of `Nc1c2c(nc3ccc(Cl)cc13)CC(c1ccccc1)CC2=O` (stereo not given), 54.8% (inactive). The value for `O=C1C(=O)c2ccccc2C(O)=C1CCCc1ccc(C2CCCCC2)cc1` was 39.2% (inactive). On to `Cc1cc2nc3c4cc([N+](=O)[O-])cc([N+](=O)[O-])c4n(CCN(C)C)c3nc2cc1C`, for which the growth was 77.1% (inactive). The value for `Cc1ccc(C)c2c1CCC2C(C)C` (stereo not given) was 90.1% (inactive); that for `N#C/C(=C\c1ccc(-c2ccc(F)cc2)o1)c1nc(-c2ccco2)cs1` was 93.3% (inactive). The value for `O=C(CI)Nc1ccc(O)c2ccccc12` was 43.3% (inactive); that for `CCOc1ccc(NC(=O)c2ccccc2-c2ccccc2C(=O)O)cc1` was 101% (inactive); that for `Brc1ccc(Cn2nnnc2-c2ccn(-c3ccccc3)n2)cc1` was 60.8% (inactive). The value for `NC1=C(C/C(N)=N\O)C(c2ccccc2Cl)c2c(ccc3ccccc23)O1` (stereo not given) was 74.2% (inactive); that for `CN1CCN(CCOc2ccc(-c3cnc4c(-c5cccc(F)c5)cnn4c3)cc2)CC1` was 51.2% (inactive); that for `COc1ccc(-c2cc(-c3c(C)oc4cc5occc5c(OC)c4c3=O)nc(N)c2C#N)cc1OC` was 62.6% (inactive). Take `COc1ccc2c(c1)c(-c1nc(-c3c[nH]c4ncccc34)cs1)cn2C`: the growth is 61.1% (inactive). The value for `Cn1cc(-c2csc(-c3cn(CCN)c4ccc(Br)cc34)n2)c2cccnc21` was 66.3% (inactive); that for `O=c1c(CNc2ccc(S(=O)(=O)Nc3nccs3)cc2)coc2ccccc12` was 107% (inactive).
